# Measurements taken from PubChem BioAssay AID493169 (National Center for Advancing Translational Sciences (NCATS), 2011).
# Records with an inconclusive call do not appear. Where a call stands in place of a potency, no number is given. Active and inactive are the calls of the source. The call rests on the fitted dose curve; in most records, active means well fitted inhibition curve with a large enough effect; inconclusive means small, poorly fitted or top-dose-only effect; inactive means flat fitted curve, though single readings scatter.
# Experiment: CHOP2 Reporter Counterscreen Assay for Inhibitors of Ubiquitin-specific Protease USP2a;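 further: activated enterokinase alone at 50 pM in a cell-free format rather than USP2a or CHOP2; nearly all actives have a fitted effect of over 55% in size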
# Details: purified enterokinase, fluorogenic substrate, 485/531 nm; series mostly up to 38.3 µM
# Method in brief: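 Fluorescence (485/531 nm) read 10 min after adding 25nM reporter substrate to 50 pM activated EK preincubated 30 min RT with compound; Tris pH 8.0/CaCl2/CHAPS buffer. Data normalized to buffer-alone inhibition; concentration-response curves fitted.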
# Potency means the concentration at half of the fitted maximal effect.
row,Structure (SMILES),Potency
1,Cc1ccc(NS(=O)(=O)c2cccc(C(=O)OCC(=O)NCc3ccco3)c2)cc1,10 µM (active)
2,CC(C)C(C(=O)O)N1C(=O)/C(=C/C=C/c2ccco2)SC1=S (stereo not given),2 µM (active)
3,O=C(CCc1nc(-c2ccccc2F)no1)NC1CCCCCC1,inactive
4,Cc1ccc(C(=O)Nc2nnc(CC(=O)N/N=C/c3ccc(O)c(O)c3)s2)cc1,2.82 µM (active)
5,CN=c1scc(-c2ccccc2F)n1/N=C/c1ccc(O)c(O)c1O,10 µM (active)
6,CCOc1cccc(NC(=O)/C(C#N)=C\c2cn(CC(=O)O)c3ccccc23)c1,inactive
7,O=C(CSc1nc(N2CCCCC2)nc(N2CCCCC2)n1)N1CCN(c2ccccc2)CC1,inactive
8,Cc1cc(Cl)ccc1NC(=S)NCCCN1CCCC1=O,inactive
9,O=C(COC(=O)c1ccc(NS(=O)(=O)c2cccs2)cc1)Nc1nc2c(F)c(F)c(F)cc2s1,10 µM (active)
10,O=C(Nc1ccc(N2CCCC2)cc1)c1cccc(-c2cc3ccccc3oc2=O)c1,inactive
11,CC(C)CC(=O)Nc1cccc(-c2nc3ccccc3o2)c1,inactive
12,CCOC(=O)N1CCC(NC(=O)c2ccc(OC)c(CN3CC(=O)N4CCCC4C3=O)c2)CC1 (stereo not given),inactive
13,CC(C)(C)C(=O)Nc1c2c(nc3c1CCC3)CCCC2,inactive
14,C#CCOCCOCCOCCNc1nc(N2CCN(C(=O)CCCCCCCCCCNC(=O)[C@@H](CCSC)n3cc(CCO)nn3)CC2)nc(N2CCN(C(=O)CCCCCCCCCCNC(=O)[C@H](CCCN=C(N)N)n3cc(C[C@@H](C)CC)nn3)CC2)n1,2.51 µM (active)
15,CN(C)c1ccc(-c2ccccc2)nn1,inactive
16,COc1ccc(Cl)cc1C(=O)Nc1cccc(-c2ccc3nncn3n2)c1,10 µM (active)
17,N#CCc1ccc(NC(=O)/C=C/c2ccc([N+](=O)[O-])o2)cc1,10 µM (active)
18,O=C(N/N=C1\CC(c2ccccc2)Oc2ccccc21)c1ccc(O)cc1 (stereo not given),inactive
19,CCC(C(=O)NCc1ccccc1OC)n1nc(C)n2c(cc3occc32)c1=O (stereo not given),inactive
20,CCn1cc(C(=O)N2CCOCC2)c(=O)c2cc(S(=O)(=O)N(C)C)ccc21,inactive

row,Structure (SMILES),Potency
1,CC(C)(C)C1CCC(=NNC(=O)CN(c2ccccc2)S(C)(=O)=O)CC1 (stereo not given),inactive
2,O=C1N=c2ccccc2=C1c1sc(Nc2ccc(O)cc2)nc1O,8.91 µM (active)
3,CC(C)c1ccc(NC(=O)C(c2ccc3c(c2)OCO3)N2CCCCC2)cc1 (stereo not given),inactive
4,COc1ccc(-c2nnn(CC(=O)N3CCOCC3)n2)cc1,inactive
5,O=C(Nc1ccc(Oc2ccc(Cl)cc2)cc1)c1ncn[nH]1,inactive
6,COc1cccc(NC(=O)CSc2nncn2-c2ccccn2)c1,inactive
7,Cc1ccc(CNC(=O)CCNS(=O)(=O)c2ccc(C)cc2)cc1,inactive
8,O=C(Nc1cccc(C(F)(F)F)c1)/C(=C\c1ccco1)NC(=O)c1cccs1,inactive
9,NS(=O)(=O)c1cc(C(=O)NC2CCSc3ccccc32)ccc1Cl (stereo not given),10 µM (active)
10,CCC/C(O)=C1\C(=O)CC(C)(C)CC1=Nc1ccc(OC)cc1OC,inactive
11,COc1cc(/C=C/C(=O)OCC(=O)NC(=O)NCc2ccco2)ccc1OC(F)F,inactive
12,CCOC(=O)N1CCN(C(=O)CN(c2cccc(C)c2)S(=O)(=O)c2ccccc2)CC1,inactive
13,O=C(c1ccc(CS(=O)(=O)c2ccc(Br)cc2)o1)N1CCCC1,inactive
14,Cc1ccc(NC(=O)c2onc(C)c2Cl)cc1,inactive
15,CNc1cccccc1=S,inactive
16,Cc1cc(SCC(=O)NC2CCCCC2)nc2ccccc12,inactive
17,C#CCOCCOCCOCCNc1nc(N2CCN(C(=O)CCCCCCCCCCNC(=O)[C@H](CO)n3cc(CCCSC)nn3)CC2)nc(N2CCN(C(=O)CCCCCCCCCCNC(=O)[C@H](CCCN=C(N)N)n3cc(C[C@@H](C)CC)nn3)CC2)n1,3.98 µM (active)
18,CCOc1cc(/C=C/c2nc3cc(C)c(C)cc3s2)ccc1OCC(=O)N1CCOCC1,inactive
19,O=C(Nc1ccc(S(=O)(=O)Nc2ncccn2)cc1)c1ccc(S(=O)(=O)N2CCCC2)cc1,inactive
20,CCOc1ccc(NC(=O)N(CCCN2CCOCC2)Cc2cccnc2)cc1,inactive
